The text below walks through data of PubChem BioAssay.

A number with no mark means an inactive call. For some of these results: Entries with a potency or affinity are not part of this list. The source made the active and inactive calls. Unless noted, no rule for the calls is given here.

The nature of assay [1]: antimalarial activity against Dd2 strain (AID 2302;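 active = growth inhibition above 50% at the single 2 µM test dose, taken to imply half-maximal potency below 2 µM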;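 also: 0% = DMSO untreated growth and 100% = chloroquine plus artemisinin killed control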). The settings on record: P. falciparum Dd2 in RBCs, LDH growth readout, 72 h; at 2 µM; stronger effect = higher value.
A short description of assay [2]: HepG2 cytotoxicity, primary screen, cytotoxicity control for P. falciparum antimalarial project, cell-based, ATP luminescence (AID 2303;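 active = inhibition above 50%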;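 also: 0% = DMSO wells and 100% = digitonin-killed cells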). The conditions noted are these: HepG2 viability, 24-48 h, at 10 µM, stronger effect = higher value.
Assay [3] addresses L-lactate dehydrogenase (Plasmodium falciparum (isolate CDC / Honduras)) (UniProt Q27743). Nature of the assay: PfLDH activity inhibition – cell lysate, 3D7 strain, counter-screen for P. falciparum growth inhibition project (AID 2304).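 Also: 0% = vehicle and 100% = reference inhibitor.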 The conditions noted are these: P. falciparum 3D7 crude extract, LDH APAD/NBT absorbance; at 2 µM; stronger effect = higher value. A general note: The purpose of a counterscreen is to sort out artefacts and off-target activity.

Assay [4] is described as follows: inhibition of 3D7 malaria parasite growth – strain 3D7 (AID 2306).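 Also: 0% = DMSO wells and 100% = chloroquine plus artemisinin control wells.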 The conditions noted are these: P. falciparum 3D7 erythrocytic growth, LDH absorbance, 72 h; at 2 µM; stronger effect = higher value.
In assay [5] the target is Calcium-dependent protein kinase 1 (Plasmodium falciparum (isolate 3D7)) (UniProt P62344). Kind of assay: PfCDPK1 kinase inhibitors, biochemical, TCAMS library (AID 1159585; cut-off not given, nearly all actives have IC50 up to about 0.98 µM;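 also: inhibitors leave more ATP so luminescence rises with inhibition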). The settings on record: recombinant PfCDPK1, Kinase-Glo ATP depletion luminescence.
Calcium-dependent protein kinase 1 (Plasmodium falciparum (isolate 3D7)), sequence (P62344 whole entry, looked up): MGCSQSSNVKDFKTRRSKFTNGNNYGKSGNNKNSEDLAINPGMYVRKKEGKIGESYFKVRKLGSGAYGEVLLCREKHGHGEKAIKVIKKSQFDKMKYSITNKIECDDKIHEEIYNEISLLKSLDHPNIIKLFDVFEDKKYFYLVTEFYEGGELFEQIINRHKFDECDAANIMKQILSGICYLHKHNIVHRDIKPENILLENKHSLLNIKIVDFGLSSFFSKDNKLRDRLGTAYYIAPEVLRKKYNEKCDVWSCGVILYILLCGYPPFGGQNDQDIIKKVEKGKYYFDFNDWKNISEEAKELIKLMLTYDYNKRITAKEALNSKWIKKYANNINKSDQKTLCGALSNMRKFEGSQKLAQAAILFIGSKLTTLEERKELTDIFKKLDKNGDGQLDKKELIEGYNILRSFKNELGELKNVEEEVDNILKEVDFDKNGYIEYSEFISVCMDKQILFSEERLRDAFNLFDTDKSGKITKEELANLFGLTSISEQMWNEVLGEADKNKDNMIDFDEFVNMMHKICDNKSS
The target of assay [6] is Plasmodium falciparum protein kinase 6 (PK6, PF3D7_1337100) (UniProt Q8IDW1). Nature of the assay: PfPK6 kinase inhibitors, biochemical, TCAMS library (AID 1159586). The conditions noted are these: recombinant PfPK6, Kinase-Glo ATP depletion luminescence. (In general: Kinase-Glo reads ATP consumption through a luciferase reaction.)
Plasmodium falciparum protein kinase 6 (PK6, PF3D7_1337100), sequence (Q8IDW1 1-305): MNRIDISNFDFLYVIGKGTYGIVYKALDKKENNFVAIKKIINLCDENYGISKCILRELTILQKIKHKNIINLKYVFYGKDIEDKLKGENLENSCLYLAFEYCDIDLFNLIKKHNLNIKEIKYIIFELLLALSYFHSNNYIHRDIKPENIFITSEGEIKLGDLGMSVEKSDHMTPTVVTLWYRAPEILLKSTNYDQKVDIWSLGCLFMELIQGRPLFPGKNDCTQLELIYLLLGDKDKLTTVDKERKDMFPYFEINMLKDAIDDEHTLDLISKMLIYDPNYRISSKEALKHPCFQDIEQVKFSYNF
The target of assay [7] is Protein kinase 7 (PK7), Plasmodium falciparum 3D7 (PF3D7_0213400) (UniProt Q7YTF7). Nature of the assay: inhibition of Plasmodium PK7 catalytic activity – biochemical, TCAMS antimalarial set, Kinase-Glo luminescence (AID 1159587). The conditions noted are these: recombinant PfPK7, Kinase-Glo ATP depletion luminescence.
Protein kinase 7 (PK7), Plasmodium falciparum 3D7 (PF3D7_0213400), sequence (Q7YTF7 1-343): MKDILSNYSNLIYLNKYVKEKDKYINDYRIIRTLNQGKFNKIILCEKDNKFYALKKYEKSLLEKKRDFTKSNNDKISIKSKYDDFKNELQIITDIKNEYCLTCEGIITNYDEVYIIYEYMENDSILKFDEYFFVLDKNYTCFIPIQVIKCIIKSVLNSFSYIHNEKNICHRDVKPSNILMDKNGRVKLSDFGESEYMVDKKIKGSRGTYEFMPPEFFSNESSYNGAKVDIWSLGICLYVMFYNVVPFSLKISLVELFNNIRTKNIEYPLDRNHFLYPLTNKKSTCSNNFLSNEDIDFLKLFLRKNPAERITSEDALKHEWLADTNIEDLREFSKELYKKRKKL
The target in assay [8] is Calcium-dependent protein kinase 4 (Plasmodium falciparum (isolate 3D7)) (UniProt Q8IBS5). Kind of assay: PfCDPK4 kinase inhibitors, biochemical, TCAMS library (AID 1159588; cut-off not given, nearly all actives have IC50 up to about 0.91 µM). The conditions noted are these: recombinant PfCDPK4, Kinase-Glo ATP depletion luminescence.
Calcium-dependent protein kinase 4 (Plasmodium falciparum (isolate 3D7)), sequence (Q8IBS5 whole entry, looked up): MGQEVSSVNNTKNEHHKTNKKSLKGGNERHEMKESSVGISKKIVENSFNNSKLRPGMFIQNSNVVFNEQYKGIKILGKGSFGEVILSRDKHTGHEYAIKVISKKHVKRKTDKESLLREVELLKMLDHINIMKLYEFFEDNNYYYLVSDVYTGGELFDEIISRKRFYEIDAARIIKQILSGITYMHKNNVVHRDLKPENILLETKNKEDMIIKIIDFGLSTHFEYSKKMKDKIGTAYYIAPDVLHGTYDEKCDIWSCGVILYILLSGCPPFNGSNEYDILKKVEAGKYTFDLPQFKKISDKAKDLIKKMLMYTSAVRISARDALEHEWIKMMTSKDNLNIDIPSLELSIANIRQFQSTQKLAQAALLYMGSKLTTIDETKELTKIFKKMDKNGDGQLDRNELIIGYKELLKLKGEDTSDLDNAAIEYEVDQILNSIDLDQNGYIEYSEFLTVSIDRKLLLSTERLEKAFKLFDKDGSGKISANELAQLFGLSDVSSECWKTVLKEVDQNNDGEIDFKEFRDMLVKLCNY

L-lactate dehydrogenase (Plasmodium falciparum (isolate CDC / Honduras)), sequence (Q27743 whole entry, looked up): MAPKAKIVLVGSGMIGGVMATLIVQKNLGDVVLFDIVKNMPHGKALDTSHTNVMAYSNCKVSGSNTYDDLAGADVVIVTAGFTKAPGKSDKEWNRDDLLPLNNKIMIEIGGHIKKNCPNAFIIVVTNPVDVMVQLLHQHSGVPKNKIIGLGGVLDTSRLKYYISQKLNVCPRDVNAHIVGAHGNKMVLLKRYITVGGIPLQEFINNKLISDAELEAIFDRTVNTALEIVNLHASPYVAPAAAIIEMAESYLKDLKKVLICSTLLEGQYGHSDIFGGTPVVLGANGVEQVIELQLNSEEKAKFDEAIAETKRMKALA

For `COc1ccc(C(C(=O)NC2CCN(C[C@H](O)c3ccnc4ccc(OC)cc34)CC2)N2CCc3ccccc3C2)cc1` (stereo not given in full), the growth inhibition is 30% in assay [1] and 96% (active) in assay [4]. In addition, the inhibition is 19% in assay [2] and -3% in assay [3]. Besides, the outcome in assay [5], in assay [6], in assay [7] and in assay [8] was inactive.

With `CCOC(=O)c1ccc(NC(=O)N[C@@H](Cc2ccccc2)C(=O)NC2CCN(Cc3ccc(O)c(OC)c3)C2)cc1` (stereo not given in full), the growth inhibition was 0% in assay [1] and 88% (active) in assay [4]. The inhibition in assay [2] is -1%; in assay [3], -2%. Also, the result in assay [5], in assay [6], in assay [7] and in assay [8] was inactive.

On to `COc1ccc2nccc(N3CCC(CCNCc4ccc5c(n4)NC(=O)CO5)CC3)c2c1`, for which the figures for the growth inhibition in assay [1] and in assay [4] were 50% (active) and 101% (active), respectively. Further, the inhibition is 22% in assay [2] and -1% in assay [3]. In addition, the result in assay [5], in assay [6], in assay [7] and in assay [8] was inactive.

For `COc1ccc(NC(=O)CCNc2ccnc(NCCc3ccc(F)cc3)n2)cc1`, the growth inhibition is 5% in assay [1] and 94% (active) in assay [4]. The inhibition is 4% in assay [2] and -3% in assay [3]. In addition, the result in assay [5], in assay [6], in assay [7] and in assay [8] was inactive.

With `CCc1sc(-c2cc(Cl)ccc2OC)nc1C(=O)NCCN1CCCCC1`, the values for the growth inhibition in assay [1] and in assay [4] were 28% and 100% (active), respectively. The inhibition in assay [2] was 3%; in assay [3], 2%. Moreover, the result in assay [5], in assay [6], in assay [7] and in assay [8] was inactive.

Turning to `COc1ccc(CNCc2cccc(-c3cccc(-c4nc5ccc(F)cc5[nH]4)c3)c2)cc1`, the growth inhibition in assay [1] was 55% (active); in assay [4], 100% (active). Further, the inhibition was 18% in assay [2] and 5% in assay [3]. For the same compound, the outcome in assay [5], in assay [6], in assay [7] and in assay [8] was inactive.

As to `COc1ccc(CCNCCCCCCNCCc2ccc(-c3ccccc3)cc2)cc1OC`, the growth inhibition was 35% in assay [1] and 99% (active) in assay [4]. For the same compound, the figures for the inhibition in assay [2] and in assay [3] were 100% (active) and 1%, respectively. Also, the outcome in assay [5], in assay [6], in assay [7] and in assay [8] was inactive.

In the case of `O=C(NCCCCN1CC=C(c2ccc3c(c2OCC2CC2)CCCC3)CC1)c1ccc(-c2ccc(C(F)(F)F)cc2)cc1`, the results for the growth inhibition in assay [1] and in assay [4] were 60% (active) and 93% (active), respectively. Besides, the figures for the inhibition in assay [2] and in assay [3] were 25% and -10%, respectively. In addition, the result in assay [5], in assay [6], in assay [7] and in assay [8] was inactive.

For `CCNc1cc(C(=O)N[C@@H](Cc2ccccc2)[C@H](O)CNC(C)(C)Cc2ccccc2)cc(N2CCCC2=O)c1`, the growth inhibition in assay [1] was 78% (active); in assay [4], 99% (active). Also, the results for the inhibition in assay [2] and in assay [3] were 1% and 3%, respectively. For the same compound, the result in assay [5], in assay [6], in assay [7] and in assay [8] was inactive.

Consider `Fc1ccc(-c2nc(NCc3cccc(C(F)(F)F)c3)nn2-c2cccc(C(F)(F)F)c2)cc1C(F)(F)F`, for which the growth inhibition was 58% (active) in assay [1] and 90% (active) in assay [4]. For the same compound, the results for the inhibition in assay [2] and in assay [3] were 2% and -5%, respectively. Besides, the outcome in assay [5], in assay [6], in assay [7] and in assay [8] was inactive.

As for `COc1ccc2nccc([C@@H](O)CN3CCC(NS(=O)(=O)c4cc5c(cc4Cl)SCC(=O)N5)CC3)c2c1`, the growth inhibition is 0% in assay [1] and 88% (active) in assay [4]. Moreover, the figures for the inhibition in assay [2] and in assay [3] were 5% and 0%, respectively. Moreover, the result in assay [5], in assay [6], in assay [7] and in assay [8] was inactive.

Turning to `O=C(CCCc1ccccc1)Nc1cccc(N2CCC(N3CCN(c4ccccc4O)CC3)CC2)c1`, the growth inhibition in assay [1] was 41%; in assay [4] it was 98% (active). In addition, the inhibition was 31% in assay [2] and -1% in assay [3]. Further, the outcome in assay [5], in assay [6], in assay [7] and in assay [8] was inactive.

As for `O=c1cc(NCCCNCc2ccc(C(F)(F)F)c(F)c2)[nH]c2ccccc12`, the growth inhibition was 26% in assay [1] and 93% (active) in assay [4]. Further, the inhibition in assay [2] is 5%; in assay [3], 4%. Further, the result in assay [5], in assay [6], in assay [7] and in assay [8] was inactive.

Turning to `COc1cccc(-c2[nH]c3ccccc3c2CN2CCC(c3c(C)cccc3C)CC2)c1`, the growth inhibition in assay [1] was 24%; in assay [4], 99% (active). The inhibition was 32% in assay [2] and 3% in assay [3]. In addition, the outcome in assay [5], in assay [6], in assay [7] and in assay [8] was inactive.

Regarding `COc1cccc2c(Oc3ccccc3C)ccnc12`, the growth inhibition in assay [1] was 45%; in assay [4] it was 85% (active). For the same compound, the values for the inhibition in assay [2] and in assay [3] were -7% and 4%, respectively. For the same compound, the outcome in assay [5], in assay [6], in assay [7] and in assay [8] was inactive.

Regarding `COc1cccc(C(=O)N2CCN(Cc3cccc(NC(=O)c4cccs4)c3)CC2)c1`, the growth inhibition in assay [1] and in assay [4] was 95% (active) in each case. The values for the inhibition in assay [2] and in assay [3] were 6% and -2%, respectively. The result in assay [5], in assay [6], in assay [7] and in assay [8] was inactive.

Turning to `CC(C)CNC(=O)c1cncc(-c2ccc(CN3CCC(N4CCCC4)CC3)cc2)c1`, the figures for the growth inhibition in assay [1] and in assay [4] were 42% and 100% (active), respectively. In addition, the inhibition is 25% in assay [2] and 2% in assay [3]. Further, the result in assay [5], in assay [6], in assay [7] and in assay [8] was inactive.

As for `COc1ccc(C(=O)N2CCC(C(=O)NC(C)c3ccc(-n4ccnc4)cc3)CC2)c2ccccc12` (stereo not given), the growth inhibition in assay [1] was 79% (active); in assay [4], 83% (active). In addition, the inhibition was 12% in assay [2] and -4% in assay [3]. Further, the outcome in assay [5], in assay [6], in assay [7] and in assay [8] was inactive.

For the compound `O=C(Nc1cc(C(F)(F)F)cc(C(F)(F)F)c1)c1cccc([N+](=O)[O-])c1`, the growth inhibition in assay [1] is 15%; in assay [4], 93% (active). Further, the inhibition in assay [2] was 23%; in assay [3], -2%. Also, the outcome in assay [5], in assay [6], in assay [7] and in assay [8] was inactive.

As to `c1ccc2cc(CNCCCN3CCN(CCCNCc4ccc5ccccc5c4)CC3)ccc2c1`, the growth inhibition in assay [1] is 65% (active); in assay [4] it was 100% (active). The inhibition in assay [2] is 60% (active); in assay [3] it was 2%. The result in assay [5], in assay [6], in assay [7] and in assay [8] was inactive.

By inhibition is commonly meant the relative decrease from the control value, in per cent.
